About 83,000 compounds went through this panel and 20% of them were active in at least one assay; those are over-represented in the sample as a whole.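 Negative percent growth values reflect cell death: -40 means 40% of the cells present at the start died, and -100 means all died.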 Calls of active or inactive are those of the source. How the source made its calls: active means growth percent below 10; inactive means the rest.
Experiments:
Assay in all cases: NCI-60 one-dose screen, 48 h (100 = growth as untreated, 0 = no growth, -100 = all killed)
Conditions in all cases: 10 µM unless noted
[1] = tested on: HCT-15 colon
[2] = tested on: HT29 colon
[3] = tested on: SNB-75 CNS
[4] = tested on: SNB-19 CNS
[5] = tested on: U251 CNS
[6] = tested on: PC-3 prostate
[7] = tested on: SK-MEL-5 melanoma
[8] = tested on: UACC-62 melanoma
[9] = tested on: LOX IMVI melanoma
[10] = tested on: SK-MEL-28 melanoma

Measured: growth

CCOC(=O)c1ccc2c(c1)nc(-c1ccccc1)n2C1CCCCC1
inactive: [1] 78.2% | [2] 67.4% | [3] 97% | [4] 105% | [5] 88.8% | [6] 74.1% | [7] 93.8% | [8] 88% | [9] 99.2% | [10] 107%

O=C(/C=C/c1cn(-c2ccccc2)nc1-c1ccc(Cl)cc1)c1ccc(F)cc1
inactive: [1] 58.8% | [2] 77% | [3] 74.6% | [4] 76.1% | [5] 76.6% | [6] 67.6% | [7] 86% | [8] 59% | [9] 68.7% | [10] 106%

COc1ccc(C(=O)N2c3ccccc3Sc3ccccc32)c(OC)c1
active: [2] -0.815%
inactive: [1] 19.2% | [3] 18.5% | [4] 31.7% | [5] 24.5% | [6] 10.5% | [7] 19% | [8] 13.8% | [9] 37.8% | [10] 57.9%

CCCCNC(=O)Oc1ccc(/C(=C(/C)Cc2ccc(OC)cc2)c2ccc(OCCN(CC)CC)cc2)cc1
inactive: [1] 41% | [3] 69.1% | [4] 87.7% | [5] 59% | [6] 62.1% | [7] 79.1% | [8] 84.7% | [9] 74.9% | [10] 82.8%
active: [2] 6.03%

CCOC(=O)c1c(NC(=O)c2ccc(Cl)cc2)sc2c(CN(C)C)c(O)ccc12
active: [1] -1.49%
inactive: [2] 23% | [3] 79.2% | [4] 79.5% | [5] 54.4% | [6] 72.9% | [7] 87.4% | [8] 103% | [9] 60.6% | [10] 73.8%

Cc1ccc(C[P+](c2ccccc2)(c2ccccc2)c2ccccc2)cc1
inactive: [1] 82.5% | [4] 19.9% | [9] 15.4%
active: [2] 2.44% | [3] -3.92% | [5] 7.54% | [6] 4.25% | [7] -66.3% | [8] 6.79% | [10] 9.82%

Cn1ccnc1C(=O)/C=C/c1ccc(C(=O)Nc2ccccc2O)cc1
inactive: [2] 24.7% | [3] 46.2% | [4] 14.3% | [6] 23.5% | [7] 89.3% | [8] 50.6% | [10] 73.4%
active: [1] 7.09% | [5] 5.29% | [9] -18%

O=C1C(Cl)=C(Nc2ccc(S(=O)(=O)N3CCOCC3)cc2)C(=O)c2ccccc21
inactive: [1] 36.2% | [2] 49.2% | [3] 71.3% | [4] 96.9% | [5] 44.6% | [6] 46% | [7] 86.8% | [8] 29.7% | [9] 35.3% | [10] 47.5%

NC(=O)CSc1oc(-c2ccccc2)nc1S(=O)(=O)c1ccc(Br)cc1
active: [3] 9.67%
inactive: [1] 90.6% | [2] 50.2% | [4] 83% | [5] 54.6% | [6] 77.9% | [7] 55.7% | [8] 49.5% | [9] 94.3% | [10] 87.7%

c1ccc([P+](c2ccccc2)(c2ccccc2)c2ccc3c4ccc([P+](c5ccccc5)(c5ccccc5)c5ccccc5)c5cccc(c6cccc2c63)c54)cc1
inactive: [1] 66.2% | [3] 13.5% | [4] 12.5% | [5] 14% | [6] 17.7% | [8] 15%
active: [2] 8.41% | [7] -57.6% | [9] 3.08% | [10] 4.81%

CCCCCCCCCCC(CN(CC)CC)C(O)c1ccccc1 (stereo not given)
inactive: [1] 13.5% | [3] 49.4% | [4] 51.5% | [5] 12.9% | [6] 25.9%
active: [2] -2.44% | [7] -93.8% | [8] -44.3% | [9] -82% | [10] -61.6%

O=c1scc(-c2ccc(C(F)(F)F)cc2)s1
inactive: [1] 93.4% | [2] 89.4% | [3] 63.5% | [4] 91.8% | [5] 95.2% | [6] 87.8% | [7] 97% | [8] 84.1% | [9] 103% | [10] 102%

CN1CCc2nc3sc(C(N)=O)c(N)c3c(-c3cccs3)c2C1
active: [7] -58.7% | [9] 7.95% | [10] 5.5%
inactive: [1] 33% | [2] 42.6% | [3] 25.2% | [4] 37.9% | [5] 27.4% | [6] 32.5% | [8] 19.5%

COC1=CC(c2ccc[nH]2)=N/C1=C\c1[nH]c(C)c(CC(=O)NCc2ccccc2)c1C
inactive: [2] 15.1% | [3] 58.3% | [5] 18.7% | [6] 12% | [10] 22.1%
active: [1] -26% | [4] -1.25% | [7] -64% | [8] -30.5% | [9] -76.1%

CN(/C(N)=N/N=C/c1c2ccccc2cc2ccccc12)C1CCCCC1
inactive: [1] 25.5% | [2] 17.9% | [3] 57.2% | [4] 71.5% | [5] 48.3% | [6] 36.7% | [7] 12.1% | [8] 47.6% | [9] 31.3% | [10] 48.8%

CCCCNCCCCCNc1cc(OC)cc2cccnc12
inactive: [1] 88.2% | [2] 96% | [3] 74.1% | [4] 95.5% | [5] 91.8% | [6] 77.8% | [7] 94.3% | [8] 83.2% | [9] 105% | [10] 98.8%

C/C(Cc1ccc(Cl)cc1)=C(\c1ccc(O)cc1)c1ccc(Cl)cc1
inactive: [1] 85.3% | [2] 90.9% | [3] 94.7% | [4] 104% | [5] 102% | [6] 71.8% | [7] 100% | [8] 84.6% | [9] 89.9% | [10] 95.1%

COc1cc2c(cc1OC)C(C)N(S(N)(=O)=O)CC2 (stereo not given)
inactive: [1] 102% | [2] 99.8% | [3] 87.6% | [4] 97.6% | [5] 114% | [6] 89% | [7] 105% | [8] 95.4% | [9] 102% | [10] 106%

Cc1cc(=O)oc2cc(OCc3nn4c(Nc5nc6ccccc6s5)c(-c5ccccc5)nc4s3)ccc12
inactive: [1] 91.3% | [2] 102% | [3] 84.4% | [4] 74.7% | [5] 96.7% | [6] 87% | [7] 99.2% | [8] 84.4% | [9] 95.8% | [10] 102%

CCOC(=O)Cc1cnc(N/N=C(\C)c2cc3ccccc3o2)s1
inactive: [1] 105% | [2] 85.5% | [3] 105% | [4] 95% | [5] 91.3% | [6] 78% | [7] 99.3% | [8] 86.3% | [9] 86% | [10] 110%

NS(=O)(=O)c1ccc(N=Nc2c(O)n(Cc3ccccc3)c3ccc(Cl)cc23)cc1
active: [3] -9.32%
inactive: [1] 88.8% | [2] 94.6% | [4] 40.8% | [5] 81.7% | [6] 83.8% | [7] 80.5% | [8] 66.6% | [9] 97.6% | [10] 93.2%

C=CC[Se]C(=O)Cc1c(C)n(C(=O)c2ccc(Cl)cc2)c2ccc(OC)cc12
active: [1] 6.96% | [2] 9.35% | [3] -68.6% | [4] -46% | [5] -58.7% | [6] -36% | [7] -69.7% | [8] -66.1% | [9] 7.91% | [10] -16%

CS(=O)(=O)Nc1cncc(-c2ccc3ncnc(Nc4cncc(Cl)c4)c3c2)c1
inactive: [1] 92.9% | [2] 80% | [3] 82.4% | [4] 68.2% | [5] 59.2% | [6] 84.7% | [7] 95.4% | [8] 69.6% | [9] 79.7% | [10] 81.6%

CCOC(=O)NC(C)C
inactive: [1] 109% | [2] 107% | [3] 96.8% | [4] 99.3% | [5] 106% | [6] 82% | [7] 103% | [8] 105% | [9] 102% | [10] 119%

CCOc1ccccc1Cn1ccnc1CCc1c(Cl)c(O)cc(O)c1C(=O)OC
inactive: [1] 104% | [2] 94.8% | [3] 88.2% | [4] 92.4% | [5] 97.5% | [6] 86.9% | [7] 94.6% | [8] 92.1% | [9] 89.2% | [10] 96.6%

Cn1cc(-c2nonc2-c2cn(C)c3ccccc23)c2ccccc21
inactive: [1] 30.2% | [4] 24.7% | [5] 18.8% | [6] 26.2% | [7] 26.2% | [8] 30.6% | [9] 48.5% | [10] 57.4%
active: [2] 6.32% | [3] 2.13%

COc1ccc2c(c1)N(CCO)C1=C(C(=O)OC1)C2c1cccc(F)c1 (stereo not given)
inactive: [3] 35.7% | [4] 27.8% | [5] 16.9% | [6] 25.6% | [7] 12.3% | [8] 40% | [9] 27.5% | [10] 47.9%
active: [1] 7.3% | [2] 3.98%
